Experimental findings from PubChem BioAssay AID651821 (The Scripps Research Institute Molecular Screening Center, 2012) are described below.

Each structure is given as a SMILES string. Values joined by “and” are separate entries in the source; they are usually repeats but may differ in a detail not shown here. Equal entries are not always repeated. Screen size: about 370,000 compounds; about 4,700 (1.3%) were called active.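 The calls were made as follows: active = inhibition above the plate cutoff, the mean of all test compounds on that plate plus 3 SD (cut at about 35% in these data); inactive = the rest.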 The list comes from a sample in which actives are over-represented; it also holds similar structures and randomly drawn compounds. A structure can be active in one record and inactive in another.

A short description of the assay: binders of r(CAG) RNA repeats, primary screen, biochemical, fluorescence (AID 651821).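 Also: 0% = DMSO alone and 100% = 100 µM mitoxantrone as full dye displacement; higher means more dye released from RNA so lower well fluorescence.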 The following applies: r(CAG) RNA repeat, TO-PRO-1 dye displacement fluorescence; at 3 µM; stronger effect = higher value.
On to `CC1(Cc2cccc(C#N)c2)C(=O)Nc2ccc(-c3cccc(C(F)(F)F)c3)cc21` (stereo unspecified), for which the inhibition (usually the drop in the measured response relative to a control, in per cent) was 2.77% (inactive). Take `Cn1c2ccccc2c2cc(/C=C(\NC(=O)c3ccccc3)C(=O)NCC(=O)O)ccc21`: the inhibition was 35.8% (active). Turning to `O=C1/C(=C/c2ccc(F)cc2)SC(=S)N1NS(=O)(=O)c1ccccc1`, the inhibition is 55.7% (active). For `Nc1[nH]c(=S)nc2nc(-c3ccccc3)c(-c3ccccc3)nc12`, the inhibition was 41.4% (active). For the compound `O=C(CSc1nnc(COc2ccccc2)n1-c1ccc(Cl)cc1)Nc1ccc2c(c1)OCO2`, the inhibition was 5.42% (inactive). With `Cc1ccc(-c2csc(C(C#N)=C(O)CN3CCN(C(=O)c4ccco4)CC3)n2)cc1` the figure was 42.8% (active). For `Cc1ccccc1C(=O)N1CCC(C(=O)Oc2ccc(C#N)cc2)CC1`, the inhibition was -7.52% (inactive). `CC(=O)Oc1ccc(N(C(C)=O)S(=O)(=O)c2ccc3ccccc3c2)cc1Br`: the inhibition is 2.18% (inactive). In the case of `CC1(C)OC(=O)C2=C(CC(CCc3ccccc3)OC2c2ccc(Cl)cc2)O1` (stereo unspecified), the inhibition is 3.44% (inactive).

As for `COC(=O)[C@H](C(C)C)N1CCc2nnn(Cc3ccc(C)cc3)c2-c2ccccc2S1(=O)=O`, the inhibition was -0.02% (inactive). Turning to `CSc1nsc(SCC(=O)Nc2cc(C(=O)O)ccc2C)n1`, the inhibition was 7.69% (inactive).

As to `COC(=O)C1=C(C)N(Cc2ccccc2C(F)(F)F)C(=NCc2ccc(OC)cc2)NC1c1cccc(C(F)(F)F)c1` (stereo unspecified), the inhibition was 1.76% (inactive).

Take `CN1CCN(S(=O)(=O)c2cccc(C(=O)N3CCc4ccccc43)c2)CC1`: the inhibition is 0.16% (inactive). Regarding `O=C(/C=C/c1cc2c(cc1Br)OCO2)NCc1ccc(Cl)cc1`, the inhibition is 0.75% (inactive).

As to `COc1ccccc1-n1c(SCC(=O)O)nc2sc3c(c2c1=O)CCC3`, the inhibition was 5.16% (inactive). With `O=C(COc1ccc([N+](=O)[O-])cc1)Nc1cccc(C(=O)Nc2ccccc2C(=O)O)c1` the figure was 77.5% (active).

Take `COCCNC(=O)c1ccc2nc(Cc3ccc(OC)c(OC)c3)oc2c1`: the inhibition was -4.89% (inactive). For the compound `Brc1ccc(COCCc2cn(Cc3ccccc3)c3ccccc23)cc1`, the inhibition is 3.73% (inactive). As to `N#CCC(=O)Nc1ccc(C(=O)OCC(=O)Nc2sc3c(c2C#N)CCCC3)cc1`, the inhibition was 37.6% (active).

In the case of `CC(=O)Oc1ccc(C)cc1N1C(=O)c2ccc(C(=O)O)cc2C1=O`, the inhibition is 4.11% (inactive). Consider `CCOc1ccc(-n2c(SCC(=O)Nc3cc(C)c(NC(=O)c4ccccc4)cc3OC)nnc2-c2cccc(Cl)c2)cc1`, for which the inhibition is 12.6% (inactive). On to `O=C(NCc1ccco1)C1CCCN(S(=O)(=O)c2ccc(Cl)s2)C1` (stereo unspecified), for which the inhibition was -0.27% (inactive).

As to `CCCCNC(=O)C[C@H]1C[C@@]2(C(=O)OC)C(=C[C@H](COCc3ccccc3)O[C@@H]2C)N(Cc2ccc(Cl)cc2Cl)C1=O`, the inhibition was 8.58% (inactive). With `Cc1ccc(N)cc1CN1CCN(c2ncc(Cc3ccccc3)cn2)CC1` the figure was 3.17% (inactive); with `C=CCc1ccc(OCC(O)CN2CCN(Cc3ccccc3)CC2)c(OC)c1` (stereo unspecified), -8.04% (inactive). `O=C(CSc1nc2ccccc2s1)N=Nc1c(O)[nH]c2ccccc12`: the inhibition was 10.6% (inactive).

With `Cc1ccc(C(=O)Nc2c(C#N)c(C)c(C)n2Cc2ccccc2)cc1`, the inhibition is 0.41% (inactive). Consider `CCC(=O)Nc1ccc2c(c1)C(=O)N(C)[C@H]1CC[C@H](CC(=O)NCCOC)O[C@@H]1CO2`, for which the inhibition was -0.44% (inactive). Consider `Cc1c(Cl)cccc1NC(=O)CC1SC(=NCC2CCCO2)NC1=O` (stereo unspecified), for which the inhibition is -0.81% (inactive). Turning to `O=C(c1c[nH]c2ccccc12)N1CCC(Oc2cccnc2)CC1`, the inhibition is 0.25% (inactive). Take `C[C@@H](NC(=O)c1ccccc1OCC(=O)Nc1ccc(I)cc1)C(=O)N(C)Cc1ccccc1`: the inhibition was 5.02% (inactive). For `COCCNc1cc(NCCOC)c([N+](=O)[O-])cc1[N+](=O)[O-]`, the inhibition is 1.02% (inactive).

Regarding `CO/N=C(\C(=O)N[C@@H]1C(=O)N2C(C(=O)O)=C(COC(C)=O)CS[C@H]12)c1csc(N)n1` (stereo in doubt), the inhibition is 31% (inactive) and 22.6% (inactive) and 37.5% (active). With `O=C(CCCN1C(=O)/C(=C\c2ccco2)SC1=S)Nc1cccc2ccccc12` the figure was 40.1% (active).

For `COC(=O)C(C(=O)OC)c1ccccc1NS(=O)(=O)c1cccc2ccccc12`, the inhibition is 6.69% (inactive). As for `CC(=O)N1C[C@@H](CO)[C@@H](N(C)C(=O)C(C)(C)C)C[C@H]1c1ccccc1Br`, the inhibition was -1.82% (inactive). With `Cc1ccc(N(CCC(=O)O)S(=O)(=O)c2cccc(C(F)(F)F)c2)cc1` the figure was 5.06% (inactive). Turning to `Cc1cc(C)c2nc(-c3ccco3)cc(C(=O)O)c2c1`, the inhibition was 67.3% (active). With `Nn1c(SCC(=O)N2c3ccccc3Sc3ccccc32)nnc1-c1n[nH]c2c1CCC2`, the inhibition is 12.9% (inactive).

As to `Cc1c(C(C)c2ccccc2O)[nH]c2ccccc12` (stereo unspecified), the inhibition was 4.84% (inactive). With `COC(=O)C1=C(C)N(Cc2ccc(C(F)(F)F)cc2)C(=NCc2ccccc2)NC1c1ccccc1C(F)(F)F` (stereo unspecified), the inhibition was 1.95% (inactive). Regarding `Cc1ccc(NC(=O)C(c2ccccc2)N2CCN(C(=O)c3ccco3)CC2)cc1` (stereo unspecified), the inhibition was 4.43% (inactive). `Cc1ccc(S(=O)(=O)N2[C@@H](c3cccc(Cl)c3)C(C(=O)O)=CC[C@H]2c2ccc(Cl)c(Cl)c2)cc1`: the inhibition is 25.1% (inactive).

For `O=c1ccc2cc(S(=O)(=O)Nc3ccccc3F)ccc2o1`, the inhibition was -1.01% (inactive). With `O=S1(=O)c2ccc(Br)cc2-n2nncc2CN1Cc1cccc(Cl)c1` the figure was 7.4% (inactive); with `COC(=O)c1ccccc1-n1cc(COC(=O)NCCc2ccccc2)nn1`, 1.18% (inactive); with `COC(=O)[C@]12C[C@H](CC(=O)NCCc3ccccc3OC)C(=O)N(Cc3ccco3)C1=C[C@H](C(C)C)O[C@@H]2C1CC1`, 3.46% (inactive). Take `CN(c1ccccc1)S(=O)(=O)c1ccc(C(=O)NCc2cccnc2)cc1`: the inhibition was 2.25% (inactive). With `COc1ccccc1/C=C/C=N/n1c(-c2ccc(Cl)cc2Cl)n[nH]c1=S` the figure was 36.1% (active); with `COC(=O)c1scc(C)c1NC(=O)CSc1ccc(Cl)cc1`, -5.15% (inactive).

As to `Cc1ccc(NC(=O)c2cc(C)nn2-c2ccccc2)c(C)c1`, the inhibition was 2.01% (inactive). With `O=C(/C=C/Nc1ccc(S(=O)(=O)Nc2cnc3ccccc3n2)cc1)c1cccnc1` the figure was 5.52% (inactive); with `C=C(C)C1CC23C(=O)C4(C(=O)c5ccccc5)C[C@@]5(C)CCC(CC2C1(C)C)(C4=O)C35OC` (stereo partly specified), 8.07% (inactive). For `O=S1(=O)c2c(cccc2N2CC[C@H](O)C2)O[C@@H]2CCN1C2`, the inhibition is 2.13% (inactive). With `CC(C)c1ccc(N2CC(C(=O)Nc3nccs3)CC2=O)cc1` (stereo unspecified) the figure was 0.86% (inactive); with `CSc1ccc(Oc2cccc3c2S(=O)(=O)N([C@H](C)c2ccccc2)C[C@@H](COCc2ccccc2)O3)cc1C`, 5.63% (inactive); with `CC(=O)N1CCC(C(=O)Nc2nc(-c3ccccc3)ns2)CC1`, 6.24% (inactive). With `CCC(CO)Nc1cccc2c1S(=O)(=O)N(Cc1cn(Cc3ccccc3C(F)(F)F)nn1)Cc1ccccc1O2` (stereo unspecified) the figure was 7.47% (inactive); with `O=C(Nc1ccccc1)Nc1nc2ccccc2s1`, 41.3% (active); with `CCCc1cc(=O)[nH]c(SCC(=O)N2C(C)CCCC2C)n1` (stereo unspecified), -1.93% (inactive). With `O=C(Nc1cccc(Cl)c1)OC1CC2CC1[C@H]1CCCCN1[C@H]2Cc1ccccc1` (stereo partly specified) the figure was 7.48% (inactive).

Turning to `C=C(C)CNC(=S)Nc1ccc(S(=O)(=O)Nc2cnc3ccccc3n2)cc1`, the inhibition was 19.2% (inactive). With `O=C(N[C@H](C(=O)N1CCC[C@H]1C(=O)NCCc1ccccc1Cl)c1ccccc1)c1ccccc1` the figure was 3.45% (inactive); with `COc1ccc(-c2ccc3c(n2)CCCN3S(=O)(=O)c2ccc(C)cc2)cc1`, 4.71% (inactive).

Take `COc1cc2ccccc2cc1C(=O)Nc1ccc(S(=O)(=O)Nc2cc(C)on2)cc1`: the inhibition is 67.5% (active).

In the case of `CCOC(=O)C1(Cc2ccccc2)CCN(Cc2cn(C(C)=O)c3ccccc23)CC1`, the inhibition was -1.49% (inactive).

Consider `COc1ccccc1C(=O)Nc1nc2nc(-c3ccccc3)cc(=O)n2[nH]1`, for which the inhibition is 7.94% (inactive).

For `COC(=O)c1ccc2nc(-c3ccc(OC)c(OC)c3)c(Cc3ccccc3)n2c1`, the inhibition was 9.92% (inactive). Take `COc1ccc(S(=O)(=O)NCCc2c[nH]c3ccccc23)cc1OC`: the inhibition is 35.2% (active). With `Cc1ccc(-n2ncc3c(Nc4cccc(C(=O)O)c4)ncnc32)cc1`, the inhibition was 40.9% (active). With `Cc1cc(NS(=O)(=O)c2ccc(NC(=O)CSc3nnc(SCc4ccc(F)cc4)s3)cc2)nc(C)n1` the figure was 43.9% (active). For `COC(=O)C12C=C3CC(c4ccccc4)=C3C(=O)N1Cc1[nH]c3ccccc3c1C2` (stereo unspecified), the inhibition was 7.34% (inactive). Consider `Cc1ccc(Nc2nc(-c3ccc(O)cc3O)cs2)nc1`, for which the inhibition is 36.2% (active). With `CCc1c(-c2ccccc2OC)ncn1CCc1ccccc1OC` the figure was -2.09% (inactive); with `Cn1c(=O)c2ccccc2n(CC(=O)Nc2ccc3c(c2)OCCO3)c1=O`, -1.32% (inactive); with `CCc1cccc(C)c1N(C(=O)Cn1c(CO)nc2ccccc21)C(C)COC` (stereo unspecified), -9.89% (inactive). With `Cc1cc(C)cc(Oc2c(C(F)(F)F)oc3cc(OCC(=O)O)ccc3c2=O)c1` the figure was 44.4% (active); with `Cc1ccc(-c2nc3ccc(Br)cn3c2Cc2ccccc2C(F)(F)F)cc1`, 30.3% (inactive).

Regarding `NS(=O)(=O)c1ccc(N=Nc2c(O)[nH]c3ccc(Br)cc23)cc1`, the inhibition is 51.6% (active).

Consider `CC(C)N1CCCCC(NC(=O)c2ccc3ccccc3c2)C1=O` (stereo unspecified), for which the inhibition is 2.21% (inactive).

In the case of `CC(=O)C1(C(=O)Nc2nccs2)CC(c2ccccc2C(F)(F)F)=NO1` (stereo unspecified), the inhibition is 2.46% (inactive).
